Rows were chosen to be rich in hits. Some 27% of all compounds tested hit in one or more screens of this group.
EphB4 ephrin blk = EphB4-ephrin-B2 interaction antagonism; EphB4 LBD / TNYL-RAW-Alexa532 peptide, fluorescence polarization; P54760; inhibition, % at 7 µM; 97,000 compounds, 0.15% hits;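 active = inhibition above the screen-wide mean inhibition plus 3 SD, cut at about 15% in these data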
CYP2C9 inhib = inhibitors of human CYP2C9. P11712. CYP2C9 Supersomes, luciferin-H conversion, luminescence. inhibition, % at 5 µM. 96,000 compounds, 20% hits;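 active = blocking of liver enzyme CYP2C9 beyond about 50% at 5 µM, limit read from the data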
Target sequence (P11712 whole entry, looked up): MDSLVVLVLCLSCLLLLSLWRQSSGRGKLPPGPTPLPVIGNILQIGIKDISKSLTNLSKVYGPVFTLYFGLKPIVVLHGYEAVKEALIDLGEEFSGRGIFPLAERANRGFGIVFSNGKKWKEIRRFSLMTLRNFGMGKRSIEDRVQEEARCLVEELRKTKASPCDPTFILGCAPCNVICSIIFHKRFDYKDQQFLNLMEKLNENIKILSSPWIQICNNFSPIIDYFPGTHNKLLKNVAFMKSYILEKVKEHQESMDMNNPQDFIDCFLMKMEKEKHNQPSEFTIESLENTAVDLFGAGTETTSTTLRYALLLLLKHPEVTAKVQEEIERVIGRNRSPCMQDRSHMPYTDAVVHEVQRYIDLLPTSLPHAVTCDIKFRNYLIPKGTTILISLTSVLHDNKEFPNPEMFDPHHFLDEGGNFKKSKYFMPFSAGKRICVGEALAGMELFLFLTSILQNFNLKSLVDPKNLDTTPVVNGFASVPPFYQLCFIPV
CYP2C19 inhib = inhibitors of human CYP2C19. inhibition, % at 5 µM. 96,000 compounds, 21% hits. CYP2C19 Supersomes, luciferin-H EGE luminescence, 30 min;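 active = CYP2C19 inhibition above a set limit at 5 µM in the primary screen, cut at about 50% in these data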
CYP2C19 activ = increases human CYP2C19 enzyme activity. activation factor at 5 µM. recombinant CYP2C19, luciferin-H EGE luminescence; hits give high values; 0 = fully inhibited enzyme, 1 = untreated enzyme. AID 1025. 96,000 tested, under 10 active;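 active = activation factor of at least 2 at 5 µM in the primary screen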
CYP2C9 act = activators of human CYP2C9; P11712; recombinant CYP2C9, luciferin-H conversion, luminescence; hits give high values; factor 1 = untreated enzyme, 0 = blocked; activation factor at 5 µM; 96,000 compounds, 1.4% hits;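 active = activation factor of 2 or more for CYP2C9 at a 5 µM dose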
Hits are given with their value; 0 = inactive; - = not tested or not shown.

SMILES	EphB4 ephrin blk	CYP2C9 inhib	CYP2C19 inhib	CYP2C19 activ	CYP2C9 act
COc1ccc(NC(=O)CN(C)S(=O)(=O)c2ccccc2)cc1	0	55	62	0	0
O=C(OCC(=O)c1c[nH]c2ccccc12)c1ccco1	0	0	0	0	0
Cc1ccc(-c2csc3nnc(SCc4csc(C)n4)n23)cc1	0	90.1	75.3	0	0
O=C(NCc1ccco1)c1cc2nc(-c3ccc4c(c3)OCO4)cc(C(F)(F)F)n2n1	0	82.8	76.7	0	0
COc1cc(C2C(C(C)=O)=C(O)C(=O)N2c2ccc(C)cc2)ccc1O (configuration not stated)	0	0	0	0	0
CCOc1cc(C(N)=O)cc(Br)c1OC	0	-	-	-	-
Cc1ccnc(NC(=O)CCC2CCCCC2)c1	0	0	86	0	0
O=C(O)CCC(NS(=O)(=O)c1ccc(N2CCCC2=O)cc1)C(=O)O (configuration not stated)	-	0	0	0	0
CCn1c(N2CCN(CC(=O)c3c(C)n(C)c4ccccc34)CC2)nc2c1c(=O)[nH]c(=O)n2C	0	0	0	0	0
O=C(CN1C(=O)c2cccc3cccc1c23)Nc1cccnc1	0	-	-	-	-
CC1Cc2ccccc2N1S(=O)(=O)c1cccc2nsnc12 (configuration not stated)	0	99	79	0	0
Cc1ccccc1OCC(=O)Nc1ccccc1CO	0	0	72	0	0
CSc1nc(-c2ccccc2)nn1S(=O)(=O)c1ccc(Cl)cc1	0	0	0	0	0
CC(=O)c1c(Nc2ccc3c(c2)OCCO3)oc(C)cc1=O	0	0	0	0	0
Cc1ccc(Nc2nc(N)nc(CN3CCN(C)CC3)n2)cc1C	0	0	0	0	0
CC1CC(C)CN(CCOc2ccc(Cl)cc2Cl)C1 (configuration not stated)	0	0	98.4	0	0
COC(=O)c1ccccc1NC(=O)c1noc2c1CCC2	-	0	0	0	0
CC(=O)C1=C(C)OC(N)=C(C#N)C1c1cc2cc(C)c(C)cc2nc1Cl (configuration not stated)	0	0	86.6	0	0
Cc1cc(OCC(=O)NCCN2CCOCC2)cc(C)c1Br	0	0	99	0	2.1
CCc1nnc(NC(=O)CN2CCN(c3ccccc3OC)CC2)s1	0	0	0	0	0
CCC(=O)NCCc1nc2ccccc2n1Cc1ccc(C)cc1	0	0	0	0	0
Cc1noc(C)c1C(=O)Nc1cccnc1	0	0	0	0	0
O=C(NNC(=O)c1sc2cccc(Cl)c2c1Cl)Nc1ccccc1	0	0	0	0	0
CCOc1ccc(C(=O)OCn2nnc3ccccc3c2=O)cc1OC	-	0	0	0	0
CCOCCn1c(CN(Cc2ccccc2)Cc2ccccc2)nc2c1c(=O)[nH]c(=O)n2C	0	0	0	0	0
SMILES	EphB4 ephrin blk	CYP2C9 inhib	CYP2C19 inhib	CYP2C19 activ	CYP2C9 act
O=C(Nc1ccc(Oc2ccccc2)cc1)C1CCCO1 (configuration not stated)	0	0	58	0	0
CCCNC(=O)NC(=O)CSc1nc2cc(C(=O)OC)ccc2c(=O)n1-c1ccccc1	0	0	0	0	0
COc1ccccc1NC(=O)COc1ccc(Br)cc1CO	0	0	55	0	0
Cc1n[nH]c(C)c1S(=O)(=O)N(CC(=O)NC1CCCC1)c1ccc(C(C)C)cc1	0	75	61	0	0
Cc1ccc(C)c(NC(=O)Cn2nnc(C(=O)Nc3c(C)cccc3C)c2N)c1	0	0	0	0	0
CS(=O)(=O)NCCSCc1c(F)cccc1Cl	0	0	0	0	0
CC(=O)Nc1ccc(NS(=O)(=O)c2cccc3ccccc23)cc1	0	0	89	0	0
Cc1cc(C)nc(N2CCCC(C(=O)NCCC3=CCCCC3)C2)n1 (configuration not stated)	0	0	73.3	0	0
CCOC(=O)C1C(=O)CC(C)(O)C(C(=O)OCC)C1c1cccc(OC(F)(F)C(F)F)c1 (configuration not stated)	-	90	86	0	0
Cc1ccc2c(c1)/C(=N/O)CCS2	0	0	0	0	0
CCOc1ccc2nc(Nc3nc(CSc4nnnn4-c4ccccc4)cc(=O)[nH]3)nc(C)c2c1	0	51	53	0	0
COc1ccc(C2Nc3ccccc3C(=O)N2c2ccc(C)cc2)cc1Cn1cc([N+](=O)[O-])cn1 (configuration not stated)	0	90	0	0	0
Cc1ccccc1N(CC(=O)NCCSCc1ccco1)S(C)(=O)=O	0	68	74	0	0
CCC(=O)Nc1nc2cc(OC)ccc2s1	0	0	0	0	0
COC(=O)C1CCN(C(=O)Nc2ccc(OC)cc2)CC1	0	0	0	0	0
CCn1cc(SCC(N)=O)c2ccccc21	-	0	0	0	0
